Only a sample is shown.
aSyn 5UTR act: Activators working through SNCA 5'UTR binding (MLPCN); alpha-synuclein 5'UTR reporter, activators screen; 300,000 tested, 7.1% active; activity score, % (tested at 7.5 µM), hits read low; in the data active means activity score below about -60%
Numbers without * were called inactive.

SMILES	aSyn 5UTR act
Cc1ccc2nc(NC(=O)C3CCCN(S(=O)(=O)c4cnc[nH]4)C3)sc2c1 (stereo not given)	-127.9*
COc1ccccc1/C=N/N(C(C)=O)c1nc(-c2ccc(F)cc2)cs1	-121.2*
O=C(/C=C/c1ccccc1)Nc1cccc(C(=O)O)c1	94.5
COc1ccc(C(=O)Nc2sc(C)c(-c3ccccc3)c2C#N)cc1OC	-91.8*
Cc1ccc(C(=O)c2nc3c(n2O)CCCC3)cc1	-86.3*
COc1ccc(Oc2nc(-c3ccccn3)nc3ccccc23)cc1	-110.2*
COc1ccc(-c2nsc3c(N4CCCCC4C)ncnc23)cc1 (stereo not given)	89.8
CC1CCc2c(sc(NC(=O)c3nc4ncccn4n3)c2C#N)C1 (stereo not given)	-147.9*
Cc1cc(=O)oc2cc(NC(=O)c3cccc(S(C)(=O)=O)c3)ccc12	-97.1*
Cn1nccc1C(=O)Nc1sc2c(c1C#N)CCCC2	-100.3*
O=C(Nc1ccccc1)c1ccc(-c2ccccc2Cl)o1	-178.1*
COc1ccc(N/C(C)=C/C(=S)Nc2ccccc2)cc1	-74.6*
COc1cccc(C(=O)NCc2ccc(-c3nc4ccccc4s3)cc2)c1	-109.4*
O=C(/C=C/c1cccc(F)c1)Nc1nccs1	-209.2*
COc1cc(O)oc1C=Nc1ccc(Cl)cc1	-64.5*
COCCN(C(=O)COC(=O)/C=C/c1ccccc1Cl)c1c(N)n(Cc2ccccc2)c(=O)[nH]c1=O	-91.9*
c1ccc(-c2cnnc(-c3ccccn3)n2)cc1	-132.8*
O=C(N/N=C/c1ccccc1O)NC12CC3CC(CC(C3)C1)C2	-167.5*
O=C(NC1CCCCCC1)C(=S)NCc1ccccc1	-86.0*
CCOC(=O)N1CCN(C(=O)c2ccc3c(c2)sc2nc(-c4ccccc4)cn23)CC1	-108.7*
CC(Oc1c(Cl)cccc1Cl)C1=NCCN1 (stereo not given)	-79.6*
CN1CCCN(C(=O)/C=C/c2ccc(Cl)cc2Cl)CC1	-62.1*
Cc1ccc(CNC(=O)Cc2ccc(-c3ccccc3)cc2)cc1	73.3
COc1ccc(-c2csc(-n3cccn3)n2)cc1	-153.3*
CC(C)(C)NC(=O)C(c1ccncc1)N(Cc1ccco1)C(=O)c1ccc(-c2ccccc2)[nH]1 (stereo not given)	-82.8*
SMILES	aSyn 5UTR act
Cc1ccc(-c2nc(C#N)c(NCc3cccc4c3OCO4)o2)cc1	-65.8*
N/C(=N\OC(=O)COc1cc(Cl)c(Cl)cc1Cl)c1ccncc1	-174.1*
CCOc1ccc(CC(=O)Nc2ccc(-c3ccc4nnc(C)n4n3)cc2)cc1	-86.9*
CC(C)(C)c1ccc(C(=O)NCc2ccccc2)cc1	-88.4*
COc1ccc(NC(=O)CSc2n[nH]c(N)n2)cc1OC	-92.3*
CCc1ccc(Oc2cc(C)nc(N)n2)cc1	-92.5*
Cn1cccc1-c1nc2ccccc2[nH]1	-114.1*
CC(=O)NC(=S)Nc1ccc2oc(-c3cc(F)c(F)cc3Cl)nc2c1	-111.2*
CCOC(=O)c1c(NC(=O)CSc2nc3ccccc3o2)sc(C(C)=O)c1C	-62.8*
Cc1ccc(/C(N)=N/OC(=O)/C=C/c2ccccc2)cc1	-63.1*
COc1ccc(CCC(=O)Nc2nc3ccccc3[nH]2)cc1	-127.3*
CN(C)c1cccc(C(=O)N/N=C/c2ccsc2)c1	-157.2*
CSc1nc(-c2ccccc2)nc(NC(C)=O)c1C(C)=O	-62.5*
COCCCNC(=O)Cn1nnc(-c2ccc(NC(=O)c3ccccc3F)cc2)n1	-95.4*
Cc1csc(SCC(=O)Nc2nc(-c3ccccc3)cs2)n1	-80.3*
CC(=O)c1ccc(OCc2cc(C(=O)N3CCC(Oc4ccccc4C)CC3)no2)cc1	-182.5*
CCc1ccc(Nc2ncc3c(n2)CC(C)CC3=O)cc1 (stereo not given)	-134.7*
O=C(Nc1ccc(N2CCOCC2)c(Cl)c1)c1ccc2c(c1)OCCO2	-92.8*
CCOC(=O)C(C(=O)OCC)C1OC(=O)c2cc3c(cc21)C(=O)OC3C(C(=O)OCC)C(=O)OCC (stereo not given)	-77.3*
N/C(Cc1ccc([N+](=O)[O-])cc1)=N\OC(=O)c1ccccc1F	-185.2*
FC(F)Sc1ccc(NC(=S)NC2CCCCC2)cc1	-109.3*
CC(=O)c1sc(NC(=O)c2ccc(Br)o2)nc1C	-76.5*
O=C(Nc1nc(-c2ccc3c(c2)OCO3)cs1)C1CC1	-183.8*
Nn1c(SCc2ccc(F)cc2)nnc1-c1ccccn1	-68.3*
CNc1c(N)c(=O)oc2ccccc12	-74.2*
SMILES	aSyn 5UTR act
CCCc1nnc(NC(=O)c2cccc(OC)c2)s1	-91.4*
Cc1ccc(/C=C2/C(=O)ON=C2c2ccccc2)o1	-65.7*
COc1cc2c(cc1NC(=O)C(C)OC(=O)c1ccc(S(=O)(=O)Nc3ccccc3Cl)cc1)oc1ccccc12 (stereo not given)	-115.5*
COc1ccc(C(C)NCCC(c2ccc(OC(C)C)cc2)c2ccccc2OC)cc1 (stereo not given)	93.3
Cn1c(/C=C/c2ccc([N+](=O)[O-])o2)nc2ccccc2c1=O	97.9
O=[N+]([O-])c1ccccc1S(=O)(=O)c1ccccc1	-78.8*
COCC(C)NC(=O)c1noc2c1CCc1cc(OC)ccc1-2 (stereo not given)	-132.7*
Cc1ccccc1/C(N)=N/OC(=O)/C=C/c1ccccc1	-177.9*
S=C1NC(c2ccccc2)=NCN1c1ccccc1	-66.0*
Cc1cccc(N/N=C/c2ccccc2O)c1	-182.0*
CC(NC(=O)Nc1ccc2c(c1)OCO2)C1CCCO1 (stereo not given)	-112.4*
O=C1C2=C(c3ccccc31)[N+](=O)C1CCCCC1N2[O-] (stereo not given)	-72.6*
c1cnc2c(c1)ccc1cccnc12	84.9
Cc1c(C)n(C)c2ccc(C(=O)NCCc3ccco3)cc12	-74.4*
O=C(/C=C/c1ccco1)Nc1ccc(-c2nc3ccccc3[nH]2)cc1	89.3
O=[N+]([O-])c1cccc(NN=Nc2ccccc2)c1	-129.5*
Cc1cc(C)n2nc(C(=O)Nc3ccc4c(c3)OCO4)nc2n1	-112.9*
C/C(=N\O)c1sc(-c2ccccc2)nc1C	-139.6*
CCc1c(C)sc(NC(=S)Nc2nc(C)cc(C)n2)c1C(=O)OC	-97.6*
Cc1ccc(C(=O)/C=C/Nc2ccccc2C(N)=O)o1	-199.8*
CCN(CC)Cc1c(NC(=O)c2ccccc2)sc(C)c1C	-87.5*
O=C(Nc1nccs1)OCc1ccccc1	-80.1*
O=C(Nc1ccc(N2CCOCC2)c(Cl)c1)c1ccccc1F	-172.0*
Cc1cccc(-n2c(N)cc(=O)[nH]c2=S)c1	-214.5*
C=CCn1cccc(C(=O)Nc2ccc(F)cc2)c1=O	-101.0*
SMILES	aSyn 5UTR act
Cc1cccc(NC(=O)Nc2ccc(F)cc2)n1	-90.6*
COC(=O)/C(=C/c1ccc2c(c1)c1ccccc1n2C)NC(=O)c1ccccc1	-67.9*
O=C(Nc1ccccc1Br)c1ccc(OC(=S)N2CCOCC2)cc1	-192.3*
O=C(N=c1nc2ccccn2s1)c1ccccc1	-180.2*
C(=C\n1nnc2ccccc21)/c1ccc[nH]1	-72.3*
COc1ccccc1C(O)Cc1nc2ccccc2n1C (stereo not given)	-87.5*
COc1ccc(C(=O)NN/C(=N/S(=O)(=O)c2ccc(C)cc2)c2ccccc2)cc1	-80.9*
Cc1ccc(NCc2nc3ccccc3n2C)cc1C	-113.0*
Cc1cc(C(=O)OC(C(=O)Nc2ccc(C)c(Cl)c2)c2ccccc2)c(C)o1 (stereo not given)	-68.1*
Cc1ccc(NC(=O)c2cccc(Cl)c2)nc1	-75.5*
COc1ccc(C(=O)COc2ccc(F)cc2)c(O)c1	-118.9*
Cc1[nH][nH]c(=O)c1C(c1c(C)[nH][nH]c1=O)c1cn(Cc2ccc(Cl)c(Cl)c2)c2ccccc12	90.3
CC(=O)N1CCC(=NNC(=O)c2cccs2)CC1	-114.8*
